In PubChem BioAssay one finds composite z-score and z-score data, which are given here for 16 compounds.

Activity calls are given as the source filed them.

Assay [1] in a line: anti-His antibody binders, primary screen, artefact control for SMM control protein annotation, biochemical, small-molecule microarray, 635 nm fluorescence (AID 1128).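 Also: score merges feature fluorescence with signal-to-noise for each printed compound spot.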 The note with it: anti-His Alexa647 antibody binding, higher = more signal.
In assay [2] the test system is Human papillomavirus type 1a E7 protein (residues 1-88). As to the kind of experiment: HPV1a E7 small-molecule binders, primary screen, biochemical, small-molecule microarray, residues 1-88, 635 nm (AID 1129). The note with it: small-molecule microarray binding, fluorescence 635 nm; higher = more signal.
The target in assay [3] is Focal adhesion kinase 1 (Homo sapiens) (UniProt Q05397). In words: small-molecule microarray binders of FAK, primary screen, biochemical, 635/667 nm fluorescence, BSA, DTT (AID 1130).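 Also: composite of spot emission at 667 nm and signal to noise over triplicate slides.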 The note with it: PTK2 binding, 635 nm fluorescence, higher = more signal.
Focal adhesion kinase 1 (Homo sapiens), sequence (Q05397 whole entry, looked up): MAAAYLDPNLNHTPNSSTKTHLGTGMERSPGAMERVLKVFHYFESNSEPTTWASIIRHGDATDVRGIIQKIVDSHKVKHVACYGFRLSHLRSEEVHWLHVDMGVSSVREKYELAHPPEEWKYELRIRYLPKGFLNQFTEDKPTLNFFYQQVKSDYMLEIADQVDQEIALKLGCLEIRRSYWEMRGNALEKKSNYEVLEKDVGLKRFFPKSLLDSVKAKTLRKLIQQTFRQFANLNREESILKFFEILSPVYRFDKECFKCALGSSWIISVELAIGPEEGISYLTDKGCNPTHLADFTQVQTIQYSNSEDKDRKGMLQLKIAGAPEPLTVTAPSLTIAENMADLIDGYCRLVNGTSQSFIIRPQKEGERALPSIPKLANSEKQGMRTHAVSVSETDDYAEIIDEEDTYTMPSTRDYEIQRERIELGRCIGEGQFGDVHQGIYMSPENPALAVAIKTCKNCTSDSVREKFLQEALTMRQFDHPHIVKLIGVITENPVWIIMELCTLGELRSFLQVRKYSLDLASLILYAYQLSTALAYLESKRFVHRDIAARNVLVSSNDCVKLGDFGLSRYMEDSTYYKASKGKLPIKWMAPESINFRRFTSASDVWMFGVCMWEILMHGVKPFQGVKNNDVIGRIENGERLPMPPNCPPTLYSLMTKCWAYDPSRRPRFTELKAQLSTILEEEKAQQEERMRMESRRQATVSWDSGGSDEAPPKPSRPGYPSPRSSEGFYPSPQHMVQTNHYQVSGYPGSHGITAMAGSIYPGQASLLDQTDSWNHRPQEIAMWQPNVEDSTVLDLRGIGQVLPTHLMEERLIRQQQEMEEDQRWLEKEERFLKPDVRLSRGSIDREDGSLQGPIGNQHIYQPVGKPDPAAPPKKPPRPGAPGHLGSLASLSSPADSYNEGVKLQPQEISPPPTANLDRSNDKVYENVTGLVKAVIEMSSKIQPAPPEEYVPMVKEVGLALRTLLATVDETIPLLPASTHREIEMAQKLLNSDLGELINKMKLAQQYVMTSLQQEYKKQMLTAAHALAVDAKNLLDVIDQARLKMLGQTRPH
Assay [4] has as its system Fibrinogen (Alexa647-labelled). As to the kind of experiment: fibrinogen binders on compound microarrays, profiling panel, artefact control for SMM control-protein annotation, biochemical, small-molecule microarray, 635/667 nm fluorescence (AID 1131).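 Also: z-score merges 667 nm fluorescence with per-spot signal-to-noise over triplicate slides.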 The note with it: fibrinogen-A647 binding fluorescence, higher = more signal.
Assay [5] has as its target Follistatin (Homo sapiens) (UniProt P19883). In words: follistatin binders on small-molecule microarrays, primary screen, biochemical, small-molecule microarray, 635/667 nm fluorescence (AID 1132). The note with it: FST binding, 635 nm fluorescence, higher = more signal.
For assay [6], the target named is Fibroblast growth factor 2 (Homo sapiens) (UniProt P09038). In words: FGF2 binders on small-molecule microarrays, primary screen, biochemical, small-molecule microarray, 635/667 nm fluorescence (AID 1133). The note with it: small-molecule microarray binding, FGF2, fluorescence 635/667; higher = more signal.
Fibroblast growth factor 2 (Homo sapiens), sequence (P09038 whole entry, looked up): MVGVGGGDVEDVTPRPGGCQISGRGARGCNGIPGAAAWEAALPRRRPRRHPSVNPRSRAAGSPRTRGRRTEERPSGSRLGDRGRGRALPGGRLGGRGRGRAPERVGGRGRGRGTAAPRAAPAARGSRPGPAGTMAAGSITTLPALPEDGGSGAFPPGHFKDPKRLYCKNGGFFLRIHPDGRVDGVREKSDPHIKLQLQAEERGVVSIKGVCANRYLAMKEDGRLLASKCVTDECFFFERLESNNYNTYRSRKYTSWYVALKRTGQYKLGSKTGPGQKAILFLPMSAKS
Assay [7] can be described thus: mitochondrial membrane potential change in A549 cells, profiling panel, cell-based, JC-1 fluorescence, basal, 24 h, 100 nL (AID 1138).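 Also: A549 lung adenocarcinoma cells under basal conditions with no added stimulus; test concentration not given here.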 The note with it: higher = more signal.
For another assay, the system named is Lefty1. In words: Lefty1 binders on small-molecule microarrays, primary screen, biochemical, small-molecule microarray, 635/667 nm fluorescence (AID 1139). The note with it: small-molecule microarray binding, fluorescence 635/667; higher = more signal.
Assay [8] relates to wheat germ agglutinin (Triticum aestivum), Alexa647-labelled. In words: wheat germ agglutinin binders on compound microarrays, profiling panel, artefact control for SMM control-protein annotation, biochemical, small-molecule microarray, 635/667 nm fluorescence (AID 1140).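 Also: score merges 667 nm feature emission with signal to noise over triplicate slides.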 The note with it: WGA-A647 binding, 635 nm fluorescence, higher = more signal.
Assay [9] addresses Luciferin 4-monooxygenase (Photinus pyralis) (UniProt P08659). As to the kind of experiment: firefly luciferase enzyme inhibitors, primary screen, biochemical, luminescence, purified enzyme, 2006 set (AID 1141).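 Also: cell-free assay with purified firefly luciferase at 100 ng per well in PBS; test concentration not given here.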 The note with it: SteadyGlo luminescence, 30 min; higher = more signal, called active from +8 up or from −8 down unless noted.

Follistatin (Homo sapiens), sequence (P19883 whole entry, looked up): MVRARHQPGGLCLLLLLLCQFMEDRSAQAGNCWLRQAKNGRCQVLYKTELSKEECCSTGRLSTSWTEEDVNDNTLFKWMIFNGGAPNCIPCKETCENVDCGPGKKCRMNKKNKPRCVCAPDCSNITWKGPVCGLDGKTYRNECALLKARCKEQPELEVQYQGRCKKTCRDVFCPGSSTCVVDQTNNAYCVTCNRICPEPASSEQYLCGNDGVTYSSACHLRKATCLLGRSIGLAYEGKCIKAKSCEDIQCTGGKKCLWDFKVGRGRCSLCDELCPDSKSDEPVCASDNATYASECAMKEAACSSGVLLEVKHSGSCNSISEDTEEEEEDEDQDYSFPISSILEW
Luciferin 4-monooxygenase (Photinus pyralis), sequence (P08659 whole entry, looked up): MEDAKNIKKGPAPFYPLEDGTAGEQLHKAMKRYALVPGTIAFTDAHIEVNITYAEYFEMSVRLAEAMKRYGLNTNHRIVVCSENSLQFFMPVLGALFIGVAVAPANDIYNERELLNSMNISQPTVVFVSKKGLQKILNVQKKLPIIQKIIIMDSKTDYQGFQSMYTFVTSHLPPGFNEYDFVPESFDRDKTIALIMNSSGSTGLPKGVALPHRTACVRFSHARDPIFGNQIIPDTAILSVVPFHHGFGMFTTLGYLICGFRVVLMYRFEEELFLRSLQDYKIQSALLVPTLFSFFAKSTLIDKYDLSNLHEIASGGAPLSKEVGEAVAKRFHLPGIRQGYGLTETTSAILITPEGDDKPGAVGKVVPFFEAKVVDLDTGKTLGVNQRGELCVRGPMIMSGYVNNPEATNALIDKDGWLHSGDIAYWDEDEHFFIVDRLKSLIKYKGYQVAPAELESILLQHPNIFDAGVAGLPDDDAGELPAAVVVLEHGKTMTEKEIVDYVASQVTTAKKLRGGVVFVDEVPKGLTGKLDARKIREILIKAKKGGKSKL

For `CCCc1cc2c(n1Cc1ccc(C)cc1)C(C)C1CN(C(=O)c3ccccc3)C(C)(C(=O)OC)C21` (stereo not given), the composite z-score in assay [1] turned out to be 2.14; in [2], 1.06; in [3], 1.29; in assay [4] it was 0.889; in assay [5], 0.66; in [6], 0.578. Moreover, the composite z-score was -0.544 in the assay on Lefty1 and 0.833 in [8]. For the same compound, the z-score was 1.14 in [7] and -1.17 (inactive) in assay [9].
Turning to `COC(=O)C1(C)C=C2C(=C(C)C(=O)C2C)CN1` (stereo not given), the composite z-score in [1] is 0.207; in [2] it was 0.111; in assay [3], 0.885; in assay [4], -1.52; in assay [5], -0.0995; in assay [6], -0.755. In addition, the composite z-score with Lefty1 is -0.868; in [8], -0.0605. For the same compound, the z-score in [7] is -1.82; in assay [9] it was 2.34 (inactive).
As to `CCc1cc2c(nc1CC)CCN(CCC(C)=NOC)C2`, the composite z-score in assay [1] is 3.12; in assay [2], 0.422; in [3] it was -0.128; in assay [4], -0.15; in assay [5], 1.24; in assay [6], 0.294. Further, the composite z-score with Lefty1 is 0.861; in [8], -0.141. For the same compound, the z-score in assay [7] is 0.268; in assay [9] it was -0.773 (inactive).
Take `COC(=O)[C@@]1(Cc2ccccc2)[C@H]2c3cc(C(=O)N(C)C)n(C)c3C[C@H]2CN1C(=O)c1ccccc1`: the composite z-score in assay [1] was 1.18; in [2] it was 0.898; in assay [3] it was 0.144; in assay [4] it was 0.84; in assay [5] it was -0.21; in assay [6], 0.125. In addition, the composite z-score was -0.627 in the assay on Lefty1 and 0.668 in assay [8]. Further, the z-score in [7] is -0.0935; in assay [9], 1.59 (inactive).
Regarding `CN1CCc2nc(CO)c(CO)cc2C1`, the composite z-score in [1] was 1.08; in assay [2], 0.635; in [3] it was 0.11; in assay [4] it was 0.291; in assay [5] it was 0.398; in [6], 0.576. Besides, the composite z-score with Lefty1 was 0.263; in assay [8], -0.0298. The figures for the z-score in assay [7] and in assay [9] were 1.02 and -0.529 (inactive), respectively.
For `COC(=O)[C@H]1[C@H](c2ccccc2)C(=O)[C@]2(O)c3ccccc3O[C@@]12c1ccccc1`, the composite z-score in [1] is -0.179; in [2], 0.382; in assay [3] it was 0.227; in assay [4], 0.826; in assay [5], 0.402; in assay [6], 0.186. The composite z-score worked out at 0.266 with Lefty1 and 0.167 in assay [8]. Moreover, the z-score was 0.866 in assay [7] and -1.9 (inactive) in [9].
Turning to `COC(=O)NCC=Cc1nc(CCC=CC(=O)O[C@H]2CC3CC(=O)O[C@@H](C=CCC(C)C)C[C@@H]4CC[C@H](C)[C@@H](C[C@@H](OC)C[C@H](C2)O3)O4)co1`, the composite z-score in assay [1] was -0.106; in assay [2], -1.42; in assay [3] it was -0.422; in [4], -1.2; in assay [5], -0.822; in assay [6], -0.43. Further, the composite z-score in the assay with Lefty1 was -0.422; in assay [8], -0.777. Moreover, the z-score in [7] is 1.88; in assay [9], -0.0363 (inactive).
For `CCCC[C@@H]1C[C@H]1[C@@H](NP(=O)(c1ccccc1)c1ccccc1)c1ccc(Cl)cc1`, the composite z-score was 1.23 in assay [1]; -0.212 in [2]; 0.343 in assay [3]; -0.741 in assay [4]; -1.38 in assay [5]; -0.748 in assay [6]. In addition, the composite z-score is -1.83 with Lefty1 and 0.319 in assay [8]. Further, the z-score is 0.179 in [7] and 0.183 (inactive) in [9].
In the case of `OCc1ccc(C2=CC(C3CC3)N(Cc3sc4ccccc4c3Cl)CC2)cc1` (stereo not given), the composite z-score is 2.28 in assay [1]; 1.17 in assay [2]; 0.257 in assay [3]; 0.483 in assay [4]; 1.06 in [5]; 0.867 in assay [6]. Also, the figures for the composite z-score (in the assay with Lefty1; in assay [8]) were 0.853 and 0.42, respectively. The z-score in assay [7] is 0.941; in assay [9], -1.57 (inactive).
In the case of `OCc1ccc(C2=CC(c3cccs3)N(Cc3cccc(OC(F)(F)F)c3)CC2)cc1` (stereo not given), the composite z-score in [1] is 2.04; in assay [2], -0.38; in [3], 0.147; in assay [4], -0.365; in assay [5], 0.663; in assay [6] it was 0.108. For the same compound, the composite z-score in the assay on Lefty1 was determined as 0.704; in assay [8], 0.173. Also, the values for the z-score in assay [7] and in [9] were 0.944 and -1.26 (inactive), respectively.
Consider `COc1cc2c(cc1O)C=[N+](C)CC2`, for which the composite z-score in [1] is 1.02; in assay [2] it was -0.662; in assay [3], -0.0048; in assay [4], -1.32; in assay [5], 0.469; in assay [6] it was 1.17. Also, the composite z-score is 0.495 in the assay with Lefty1 and -0.252 in assay [8]. Also, the z-score is 1.28 in [7] and -0.556 (inactive) in assay [9].
`CCCc1cc2c(n1Cc1ccco1)C(C)C1CN(C(=O)c3ccccc3)C(C)(C(=O)OC)C21` (stereo not given): the composite z-score was 1.7 in [1]; 0.806 in assay [2]; 0.307 in assay [3]; 0.717 in assay [4]; 1.13 in [5]; -0.0321 in assay [6]. Further, the composite z-score came to 0.494 in the assay with Lefty1 and 1.29 in assay [8]. Also, the results for the z-score in assay [7] and in assay [9] were -0.0794 and -7.6 (inactive), respectively.
`COC(=O)[C@H]1C(=O)c2ccccc2O[C@@](C(=O)OC)(c2ccccc2)[C@@H]1c1ccccc1`: the composite z-score in [1] is -0.34; in [2] it was -1.34; in assay [3] it was 0.0173; in assay [4], -1.75; in assay [5], -0.245; in assay [6], -0.105. In addition, the composite z-score was -0.0506 with Lefty1 and -0.738 in assay [8]. The figures for the z-score in [7] and in assay [9] were -0.778 and 0.164 (inactive), respectively.
Consider `CN1CCC(c2ccc(CO)cc2)=CC1c1cccs1` (stereo not given), for which the composite z-score is 0.399 in [1]; -0.668 in [2]; 0.903 in assay [3]; -0.28 in assay [4]; 0.699 in [5]; 0.0576 in assay [6]. Moreover, the figures for the composite z-score (with Lefty1; in assay [8]) were 1.35 and 0.244, respectively. Also, the values for the z-score in [7] and in assay [9] were 0.389 and -1.16 (inactive), respectively.
In the case of `C[C@H]1O[C@H]2C3=C(C(=O)[C@@H]4O[C@@H]4[C@@H]3O)[C@@H]1[C@@H]1[C@@H](C)OC=C3[C@@H](O)[C@H]4O[C@H]4C(=O)[C@]312`, the composite z-score in assay [1] is -0.652; in assay [2], -0.539; in assay [3], -0.27; in [4] it was -0.727; in assay [5], -0.72; in assay [6] it was -0.0771. Also, the composite z-score with Lefty1 was -0.235; in assay [8] it was 0.202. The z-score in [7] is 0.344; in assay [9], -1.61 (inactive).
For the compound `CCOC(=O)[C@H]1CC=C2C(=O)Oc3ccc(Br)cc3[C@@H]21`, the composite z-score was 0.819 in assay [1]; 1.27 in assay [2]; 1.87 in assay [3]; 0.474 in [4]; -1.1 in assay [5]; -1.3 in assay [6]. Moreover, the figures for the composite z-score (in the assay on Lefty1; in assay [8]) were -1.66 and -0.0424, respectively. The z-score is -0.896 in assay [7] and 0.936 (inactive) in [9].
